Source: PubChem BioAssay (Tox21)
Several values for one entry are separate records, joined by “and”; a condition that tells them apart may be missing. Equal values may be shown once. Records with an inconclusive call do not appear. Entries that show only a call come without a potency. Activity calls are given as the source filed them. The call rests on the fitted dose curve; in most records, active means well fitted activation curve with a large enough effect in the repeat runs; inconclusive means weak or mixed curves; inactive means flat fitted curve, though single readings scatter.

experiment: A CellTox Green Cytotoxicity Assay to monitor cytotoxicity in HEK293 cells - 24 hour (AID 1224875); conditions: CellTox Green fluorescence; series mostly up to 76.8 µM; further: nearly all actives have a fitted effect of over 45% in size
From the text: National Center for Advancing Translational Sciences [NCATS]
NIH Chemical Genomics Center [NCGC]
U.S. Environmental Protection Agency [EPA]
National Institutes of Environmental Health Sciences [NIEHS]
National Toxicology Program [NTP]
Cell-based models are critical for drug discovery. Determining the natural cytotoxic effects resulting from test compounds is an essential research activity. A CellTox Green Cytotoxicity Assay to monitor cytotoxicity in real time of continues cell culture during 40 hours of the compound treatment was used to screen Tox21 10K library compounds in Hek293 cells. CellTox Green Cytotoxicity Assay is a nonlytic, homogeneous, biofluorescent method to measure cytotoxicity in cell culture after experimental manipulation. The assay system uses a proprietary asymmetric cyanine dye that is excluded from viable cells but preferentially stains the dead cell's DNA. […] Viable cells produce no appreciable increases in fluorescence. Therefore, the fluorescence signal produced by the binding interaction with dead cell DNA is proportional to cytotoxicity.
The mixture of Hek293 cell suspension and reagents were dispensed at 600cells/6 ul/well in 1536-well tissue culture treated black solid bottom plates using a Multidrop dispenser. After the assay plates were incubated at a 37 C/5% CO2 incubator for 5 hours, 23 nL of compounds dissolved in DMSO, positive and negative controls was transferred to the assay plate by a pintool work station. The plates were incubated at 37 C for 40 hours. The fluorescence intensity were measured at 0h, 8h, 16h, 24h, 32h and 40h time points using ViewLux plate reader during compound treatment.
Potency means the concentration at half of the fitted maximal effect.

| SMILES | Potency |
| --- | --- |
| CCCCCCCCCCCCCCCC[N+](C)(C)C | 23.7 µM (active) and 43.6 µM (active) and 19 µM (active) |
| CCOC(=O)OC1=C(c2cc(C)ccc2C)C(=O)NC12CCC(OC)CC2 (stereo not given) | inactive |
| O=C1C=CC(=O)c2ccccc21 | 6.92 µM (active) |
| CCCOCC(=Nc1ccc(Cl)cc1C(F)(F)F)n1ccnc1 | 48.9 µM (active) |
| ClCc1ccccc1CCl | inactive |
| Nc1c(Oc2ccccc2)cc(O)c2c1C(=O)c1ccccc1C2=O | inactive |
| CCCCCCCCCCBr | inactive |
| CCOc1cc(C(C)(C)C)ccc1C1COC(c2c(F)cccc2F)=N1 (stereo not given) | inactive |
| Clc1ccc(CSC(Cn2ccnc2)c2ccc(Cl)cc2Cl)cc1 (stereo not given) | inactive |
| CN(CCCC(O)c1cccnc1)N=O (stereo not given) | inactive |
| CC(=O)[O-].CC(=O)[O-].[Hg+2] | 21.9 µM (active) |
| Cc1ccc(C(=O)Cl)cc1 | inactive |
| CCCN(CCC)c1c([N+](=O)[O-])cc(S(N)(=O)=O)cc1[N+](=O)[O-] | 23.3 µM (active) |
| N#CCCO | inactive |
| O=C(CBr)c1ccc(O)cc1 | inactive |
| N#C/C=C/C#N | inactive |
| Cc1c(Cl)c(=O)oc2cc(OP(=O)(OCCCl)OCCCl)ccc12 | inactive |
| CC(C)[C@H](C(=O)O[C@H](C#N)c1cccc(Oc2ccccc2)c1)c1ccc(Cl)cc1 | inactive |
| ClC1=C(Cl)[C@]2(Cl)[C@H]3[C@H]([C@H]4C=C[C@H]3C4)[C@@]1(Cl)C2(Cl)Cl | inactive |
| N#CNC#N | inactive |

| SMILES | Potency |
| --- | --- |
| CSCCCN=C=S | inactive |
| Clc1ccc(-c2ccc(Cl)c(Cl)c2Cl)c(Cl)c1Cl | inactive |
| ClC(Cl)=C(c1ccc(Cl)cc1)c1ccc(Cl)cc1 | inactive |
| Clc1ccc(-c2ccccc2)cc1 | inactive |
| N#CC(Cl)Cl | inactive |
| [Cd+2].[Cl-].[Cl-] | inactive |
| O=c1ssc(Cl)c1Cl | 38.9 µM (active) |
| CCN(CC)c1c([N+](=O)[O-])cc(C(F)(F)F)c(N)c1[N+](=O)[O-] | inactive |
| CC(C)(C)OO | inactive |
| CCc1ccccc1C | inactive |
| CCCCCCCCCCCCCCC(Br)C(=O)O (stereo not given) | inactive |
| CN(CCCC(=O)c1cccnc1)N=O | inactive |
| NNC(=O)c1ccccc1 | inactive |
| Cc1cc(C)c(C2=C(OC(=O)CC(C)(C)C)C3(CCCC3)OC2=O)c(C)c1 | inactive |
| Cc1cc(Cl)ccc1O[C@H](C)C(=O)O | inactive |
| COc1ccc([N+](=O)[O-])cc1O | inactive |
| O=C(CCl)Nc1ccccc1 | inactive |
| OC(c1ccc(Cl)cc1)(c1ccc(Cl)cc1)C(Cl)(Cl)Cl | inactive |
| COc1cccc2c1C(=O)c1c(O)c3c(c(O)c1C2=O)C[C@@](O)(C(=O)CO)CC3OC1CC(N2CCOC(OC)C2)C(O)C(C)O1 (stereo not given in full) | inactive |
| O=[N+]([O-])c1ccc(Oc2ccc(C(F)(F)F)cc2[N+](=O)[O-])cc1 | inactive |
